Source: PubChem BioAssay
Values without a mark were called inactive. Calls of active or inactive are those of the source. Unless noted, how the calls were made is not given here.

Biological target: Lethal factor (Bacillus anthracis) (UniProt P15917)
Assay: Lethal factor protease inhibitors, Bacillus anthracis, multiplex microsphere cleavage assay, validation set (AID 588461)
Conditions: flow cytometry, at 10 µM, hits give high values

Chain of Lethal factor (Bacillus anthracis) (P15917 whole entry, looked up): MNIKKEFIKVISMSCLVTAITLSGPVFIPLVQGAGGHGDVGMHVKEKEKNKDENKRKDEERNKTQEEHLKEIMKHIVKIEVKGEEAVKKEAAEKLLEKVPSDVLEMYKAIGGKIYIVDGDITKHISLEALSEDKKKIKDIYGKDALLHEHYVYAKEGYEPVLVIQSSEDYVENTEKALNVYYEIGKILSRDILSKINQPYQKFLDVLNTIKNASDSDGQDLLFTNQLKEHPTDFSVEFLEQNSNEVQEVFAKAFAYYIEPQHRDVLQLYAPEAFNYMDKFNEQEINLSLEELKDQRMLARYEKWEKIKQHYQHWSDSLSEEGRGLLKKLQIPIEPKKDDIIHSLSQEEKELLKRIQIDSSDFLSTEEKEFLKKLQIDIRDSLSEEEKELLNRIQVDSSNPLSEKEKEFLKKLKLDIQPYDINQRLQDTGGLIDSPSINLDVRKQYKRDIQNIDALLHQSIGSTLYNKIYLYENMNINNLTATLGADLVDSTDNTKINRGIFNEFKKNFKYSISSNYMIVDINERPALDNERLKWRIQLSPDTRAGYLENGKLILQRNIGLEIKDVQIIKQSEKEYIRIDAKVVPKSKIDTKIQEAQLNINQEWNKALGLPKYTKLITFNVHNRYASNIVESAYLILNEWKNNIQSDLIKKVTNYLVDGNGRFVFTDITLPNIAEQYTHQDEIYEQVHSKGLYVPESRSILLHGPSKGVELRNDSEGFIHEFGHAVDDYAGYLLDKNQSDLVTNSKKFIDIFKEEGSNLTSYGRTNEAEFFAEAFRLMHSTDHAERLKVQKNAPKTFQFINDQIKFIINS

Row | Structure (SMILES) | inhibition [%]
1 | CC(CCc1ccccc1)NC(C)C(O)c1ccc(O)cc1 (stereo unspecified) | -0.5
2 | NCCc1ccc(O)cc1 | -8.1
3 | CC/C(=C\C=C\[C@@H]1C=C[C@@H]2CCC[C@H]2[C@@H]1C(=O)c1ccc[nH]1)[C@@H]1O[C@@H]([C@@H](C)C(=O)O)CC[C@@H]1C | -4.4
4 | Cc1c2ccncc2c(C)c2c1[nH]c1ccccc12 | 2
5 | CCC(COC(=O)c1cc(OC)c(OC)c(OC)c1)(c1ccccc1)N(C)C (stereo unspecified) | -8.8
6 | Clc1ccc(COC(Cn2ccnc2)c2ccc(Cl)cc2Cl)c(Cl)c1 (stereo unspecified) | -5.1
7 | COc1cc(/C=C2\C(=O)NC(=O)N(c3ccccc3)C2=O)c([N+](=O)[O-])cc1OC | -1.8
8 | Nc1ccc([As](=O)(O)O)cc1 | 6.8
9 | O=C1CSC2N1CCNC21CCCCC1 (stereo unspecified) | -3.4
10 | CC(=O)Nc1cc([As](=O)(O)O)ccc1O | 5.5
11 | C[C@]12CCC(=O)C(O)=C1CC[C@@H]1[C@@H]2CC[C@]2(C)C(=O)CC[C@@H]12 | -6.6
12 | C[C@]12CCC(=O)C=C1CC[C@@H]1[C@@H]2C(=O)C[C@]2(C)C(=O)CC[C@@H]12 | -4.7
13 | CN1[C@@H]2CC[C@H]1CC(OC(=O)C1C=Nc3ccccc31)C2 (stereo partly specified) | 4.3
14 | CCCC(=O)OCC[N+](C)(C)C | 1.4
15 | CC12CCC3C(CC=C4CC5(CCC43C)OCCO5)C1CCC2=O (stereo unspecified) | 3.9
16 | Cc1nc2ccccc2c(=O)n1-c1ccc(C(=O)O)cc1 | -5.6
17 | c1ccc2c(c1)OCC(C1=NCCN1)O2 (stereo unspecified) | 0.2
18 | C[C@]12CC[C@@H]3c4ccc(O)c(O)c4CC[C@H]3[C@@H]1CC[C@@H]2O | 2
19 | NCC(O)c1ccc(O)cc1 (stereo unspecified) | 6
20 | COc1ccc2c3c([nH]c2c1)C(C)=NCC3 | -104
21 | CCCC(C)(COC(N)=O)COC(=O)NC(C)C (stereo unspecified) | 6.3
22 | c1cnc2c(c1)ccc1ncccc12 | -2.4
23 | CC12CN3CC(c4ccccc4)(CN(C1)C31CCCCC1)C2=O | -2.8
24 | C[C@H]1CCCC(=O)CCCCCc2cc(O)cc(O)c2C(=O)O1 | 4.1

Tested on: not listed separately
Assay: inhibitors of fungal efflux pumps CDR1, CDR2, MDR1, pilot screen, validation compound set, multiplex, phenotypic (AID 588506;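 active means efflux inhibition above 0.42, the validation set average plus 4 SD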;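 further: Nile Red retained in cells so higher fluorescence means more efflux inhibition; 0 = negative control wells and 1 = enniatin B 25 µM full block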)
Conditions: S. cerevisiae pump-expressing triplex, Nile Red efflux flow cytometry; at 10 µM; hits give high values

Row | Structure (SMILES) | efflux inhibition (fraction of control)
25 | CC(CCc1ccccc1)NC(C)C(O)c1ccc(O)cc1 (stereo unspecified) | -0.28
26 | NCCc1ccc(O)cc1 | -0.09
27 | CC/C(=C\C=C\[C@@H]1C=C[C@@H]2CCC[C@H]2[C@@H]1C(=O)c1ccc[nH]1)[C@@H]1O[C@@H]([C@@H](C)C(=O)O)CC[C@@H]1C | 0
28 | Cc1c2ccncc2c(C)c2c1[nH]c1ccccc12 | 0.3
29 | CCC(COC(=O)c1cc(OC)c(OC)c(OC)c1)(c1ccccc1)N(C)C (stereo unspecified) | 0.04
30 | Clc1ccc(COC(Cn2ccnc2)c2ccc(Cl)cc2Cl)c(Cl)c1 (stereo unspecified) | 0.33
31 | COc1cc(/C=C2\C(=O)NC(=O)N(c3ccccc3)C2=O)c([N+](=O)[O-])cc1OC | -0.09
32 | Nc1ccc([As](=O)(O)O)cc1 | -0.35
33 | O=C1CSC2N1CCNC21CCCCC1 (stereo unspecified) | 1.11 (active)
34 | CC(=O)Nc1cc([As](=O)(O)O)ccc1O | 0
35 | C[C@]12CCC(=O)C(O)=C1CC[C@@H]1[C@@H]2CC[C@]2(C)C(=O)CC[C@@H]12 | -0.17
36 | C[C@]12CCC(=O)C=C1CC[C@@H]1[C@@H]2C(=O)C[C@]2(C)C(=O)CC[C@@H]12 | 0.12
37 | CN1[C@@H]2CC[C@H]1CC(OC(=O)C1C=Nc3ccccc31)C2 (stereo partly specified) | -0.2
38 | CCCC(=O)OCC[N+](C)(C)C | -0.06
39 | CC12CCC3C(CC=C4CC5(CCC43C)OCCO5)C1CCC2=O (stereo unspecified) | -0.24
40 | Cc1nc2ccccc2c(=O)n1-c1ccc(C(=O)O)cc1 | -0.43
41 | c1ccc2c(c1)OCC(C1=NCCN1)O2 (stereo unspecified) | -0.12
42 | C[C@]12CC[C@@H]3c4ccc(O)c(O)c4CC[C@H]3[C@@H]1CC[C@@H]2O | -0.28
43 | NCC(O)c1ccc(O)cc1 (stereo unspecified) | -0.35
44 | COc1ccc2c3c([nH]c2c1)C(C)=NCC3 | -0.24
45 | CCCC(C)(COC(N)=O)COC(=O)NC(C)C (stereo unspecified) | -0.13
46 | c1cnc2c(c1)ccc1ncccc12 | 0.08
47 | CC12CN3CC(c4ccccc4)(CN(C1)C31CCCCC1)C2=O | -0.03
48 | C[C@H]1CCCC(=O)CCCCCc2cc(O)cc(O)c2C(=O)O1 | -0.13

Biological target: ATP-binding cassette sub-family B member 6 (Homo sapiens) (UniProt Q9NP58)
Sequence (Q9NP58 whole entry, looked up): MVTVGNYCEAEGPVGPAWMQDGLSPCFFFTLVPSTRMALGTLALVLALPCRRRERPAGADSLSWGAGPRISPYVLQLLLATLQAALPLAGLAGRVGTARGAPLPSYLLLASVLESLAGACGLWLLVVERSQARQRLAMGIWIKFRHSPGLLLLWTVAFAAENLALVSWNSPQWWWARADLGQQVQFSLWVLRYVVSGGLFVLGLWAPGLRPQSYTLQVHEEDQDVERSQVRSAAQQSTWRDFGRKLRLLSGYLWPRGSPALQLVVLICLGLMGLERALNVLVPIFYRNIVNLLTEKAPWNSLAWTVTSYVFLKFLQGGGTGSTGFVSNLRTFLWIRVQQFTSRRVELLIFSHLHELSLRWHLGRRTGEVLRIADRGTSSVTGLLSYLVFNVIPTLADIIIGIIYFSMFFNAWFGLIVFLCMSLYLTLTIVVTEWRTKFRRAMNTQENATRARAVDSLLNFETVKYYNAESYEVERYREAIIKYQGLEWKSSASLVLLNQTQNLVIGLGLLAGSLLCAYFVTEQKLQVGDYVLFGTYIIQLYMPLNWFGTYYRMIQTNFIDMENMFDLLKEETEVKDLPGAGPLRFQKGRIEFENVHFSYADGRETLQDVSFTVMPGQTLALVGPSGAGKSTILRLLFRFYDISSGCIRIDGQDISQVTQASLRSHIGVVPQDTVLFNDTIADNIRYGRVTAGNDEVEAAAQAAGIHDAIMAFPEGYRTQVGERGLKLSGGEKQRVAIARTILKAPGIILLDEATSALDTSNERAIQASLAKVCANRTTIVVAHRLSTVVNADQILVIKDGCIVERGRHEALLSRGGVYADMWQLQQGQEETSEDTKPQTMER
Assay: ABCB6 transporter inhibitors, pilot screen, K562-ABCB6 cells, flow cytometry, validation set (AID 588550;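 active means inhibition above the screen-wide mean plus 3 SD, about 51%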;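 further: 0% = DMSO wells and 100% = benzethonium chloride 70 µM positive control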)
Conditions: K562-ABCB6 porphyrin accumulation, 1 h, at 10 µM, hits give high values

Row | Structure (SMILES) | inhibition [%]
49 | CC(CCc1ccccc1)NC(C)C(O)c1ccc(O)cc1 (stereo unspecified) | 10
50 | NCCc1ccc(O)cc1 | -2
51 | CC/C(=C\C=C\[C@@H]1C=C[C@@H]2CCC[C@H]2[C@@H]1C(=O)c1ccc[nH]1)[C@@H]1O[C@@H]([C@@H](C)C(=O)O)CC[C@@H]1C | -1
52 | CCC(COC(=O)c1cc(OC)c(OC)c(OC)c1)(c1ccccc1)N(C)C (stereo unspecified) | 15
53 | Clc1ccc(COC(Cn2ccnc2)c2ccc(Cl)cc2Cl)c(Cl)c1 (stereo unspecified) | 5
54 | COc1cc(/C=C2\C(=O)NC(=O)N(c3ccccc3)C2=O)c([N+](=O)[O-])cc1OC | -21
55 | Nc1ccc([As](=O)(O)O)cc1 | 3
56 | O=C1CSC2N1CCNC21CCCCC1 (stereo unspecified) | 42
57 | CC(=O)Nc1cc([As](=O)(O)O)ccc1O | 6
58 | C[C@]12CCC(=O)C(O)=C1CC[C@@H]1[C@@H]2CC[C@]2(C)C(=O)CC[C@@H]12 | 21
59 | C[C@]12CCC(=O)C=C1CC[C@@H]1[C@@H]2C(=O)C[C@]2(C)C(=O)CC[C@@H]12 | -30
60 | CN1[C@@H]2CC[C@H]1CC(OC(=O)C1C=Nc3ccccc31)C2 (stereo partly specified) | 7
61 | CCCC(=O)OCC[N+](C)(C)C | 13
62 | CC12CCC3C(CC=C4CC5(CCC43C)OCCO5)C1CCC2=O (stereo unspecified) | 15
63 | Cc1nc2ccccc2c(=O)n1-c1ccc(C(=O)O)cc1 | -3
64 | c1ccc2c(c1)OCC(C1=NCCN1)O2 (stereo unspecified) | 7
65 | C[C@]12CC[C@@H]3c4ccc(O)c(O)c4CC[C@H]3[C@@H]1CC[C@@H]2O | 7
66 | NCC(O)c1ccc(O)cc1 (stereo unspecified) | 8
67 | COc1ccc2c3c([nH]c2c1)C(C)=NCC3 | -229
68 | CCCC(C)(COC(N)=O)COC(=O)NC(C)C (stereo unspecified) | 6
69 | c1cnc2c(c1)ccc1ncccc12 | 4
70 | CC12CN3CC(c4ccccc4)(CN(C1)C31CCCCC1)C2=O | -51
71 | C[C@H]1CCCC(=O)CCCCCc2cc(O)cc(O)c2C(=O)O1 | 0
